# Assay results taken from PubChem BioAssay (Tox21).
# The source made the active and inactive calls. Calls come from the whole dose curve; as a rule, active = well fitted curve in the direction sought with a large enough effect in the repeat runs; inconclusive = weak or mixed curves; inactive = flat fitted curve, though single readings scatter. Starred links: 1 amine or outer side, 2 acyl side, 3 side chain; linkers in the order of their positions; H or OH if unused. Positions of bridges follow the written chain, without caps; N, C: chain ends. Non-standard residues stand in square brackets, D forms with d. Residues, ends and D or L forms follow the SMILES beside them. *: point of attachment. X5 = NC1=N[C@@H]([C@H](N[*:1])C(=O)[*:2])C[C@H](O)N1; ΔAla(Z-3-ureido) = NC(=O)N/C=C(\N)C(=O)O; β3hOrn = NCCC[C@H](N)CC(=O)*; Orn = NCCC[C@H](N)C(=O)O; Dap = NC[C@H](N)C(=O)O; Mpa = O=C(O)CCS
# Test: qHTS assay to test for compound auto fluorescence at 535 nm (green) in HEK293 cell free culture (AID 720682)
# Conditions: cell-free medium, green autofluorescence 485/535 nm; series mostly up to 46 µM; activity change: at the top concentration
# Method in brief: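 Cell-free medium (DMEM, 10% FBS) receives compound or DMSO by pintool. Plate read directly at Ex 485/Em 535 nm. Signal converted to fluorescein equivalency.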
# % is set by controls: 0 for no effect and ±100 for the full control effect.
Compound,Potency,activity change
COCC1=C(C(=O)OC(C)OC(=O)OC(C)C)N2C(=O)[C@@H](NC(=O)/C(=N\OC)c3csc(N)n3)[C@H]2SC1 (some centres undefined),inactive,–
CO[C@@H]1[C@@H](O[C@@H]2O[C@H](C)[C@@H](O[C@H]3C[C@@](C)(O)[C@@H](OC(=O)CC(C)C)[C@H](C)O3)[C@H](N(C)C)[C@H]2O)[C@@H](CC=O)C[C@@H](C)[C@@H](O)/C=C/C=C/C[C@@H](C)OC(=O)C[C@H]1O,inactive,–
CC(=O)O[C@H]1C[C@@H]2CC[C@@H]3[C@H](CC[C@@]4(C)[C@H]3C[C@H](N3CC[N+](C)(C)CC3)[C@@H]4OC(C)=O)[C@@]2(C)C[C@@H]1N1CC[N+](C)(C)CC1,–,-0.0533% (inactive)
NCCC[C@H](N)CC(=O)N[C@H]1CNC(=O)[C@H]([C@H]2C[C@H](O)NC(N)=N2)NC(=O)/C(=C/NC(N)=O)NC(=O)[C@H](CO)NC(=O)[C@H](CO)NC1=O (β3hOrn-[Dap]SS[ΔAla(Z-3-ureido)][X5]; lactam 1-C),–,0.0656% (inactive)
CCOc1ccc(C[C@H]2NC(=O)CCSSC[C@@H](C(=O)N3CCC[C@H]3C(=O)N[C@@H](CCCN)C(=O)NCC(N)=O)NC(=O)[C@H](CC(N)=O)NC(=O)[C@H]([C@@H](C)O)NC(=O)[C@H]([C@@H](C)CC)NC2=O)cc1 ([Mpa][dY](Et)ITNCP[Orn]G-NH2; disulfide 1-6),–,0.0488% (inactive)
O=P(O)(O)C(O)(Cc1cnc2ccccn12)P(=O)(O)O,–,-0.04% (inactive)
OCC(O)COc1ccc(Cl)cc1 (centres undefined),–,0.0039% (inactive)
CCCCCCCCCCCCCCCC(=O)OC[C@@H](NC(=O)C(Cl)Cl)[C@H](O)c1ccc([N+](=O)[O-])cc1,–,-0.0216% (inactive)
NC(=O)Oc1ccc(Cc2ccccc2)cc1,–,0.0307% (inactive)
CCCC(CCC)C(N)=O,–,0.0004% (inactive)
CC1CC(OC(=O)C(O)c2ccccc2)CC(C)(C)C1 (centres undefined),–,0.0455% (inactive)
OC(CN1CCCCC1)c1cc(-c2ccccc2)on1 (centres undefined),–,-0.128% (inactive)
CCC(c1ccccc1)c1noc(CCN(CC)CC)n1 (centres undefined),–,0.0527% (inactive)
O=S(O)CNc1ccc(S(=O)(=O)c2ccc(NCS(=O)O)cc2)cc1,–,0.0037% (inactive)
C=CCN1CCCC1CNC(=O)c1cc(S(N)(=O)=O)cc(OC)c1OC (centres undefined),–,-0.0145% (inactive)
CCCCCCCCCCCCCCCCCC(=O)OCCO,–,-0.0325% (inactive)
CCCCCCCCCCCCCCCCCCCCCC(=O)Nc1ccn([C@@H]2O[C@H](CO)[C@@H](O)[C@@H]2O)c(=O)n1,–,-0.0034% (inactive)

Compound,Potency,activity change
CCCCOC(=O)C(=O)Nc1cccc(-c2nn[nH]n2)c1,–,0.0359% (inactive)
CCOC(=O)[C@H](CCc1ccccc1)N[C@H]1CCCN2CCC[C@@H](C(=O)O)N2C1=O,–,-0.0915% (inactive)
CC(C)CN(C[C@@H](O)[C@H](Cc1ccccc1)NC(=O)O[C@@H]1CCOC1)S(=O)(=O)c1ccc(N)cc1,–,0.0686% (inactive)
O.O=C([O-])CC([S-])C(=O)[O-].[Au+].[Na+].[Na+] (centres undefined),–,-0.0619% (inactive)
O=P(O)(O)C(Sc1ccc(Cl)cc1)P(=O)(O)O,–,-0.107% (inactive)
O=C(CCCN1CCC(C(=O)c2ccc(F)cc2)CC1)c1ccc(F)cc1,–,0.177% (inactive)
C[C@H]1C[C@H]2[C@@H]3CCC4=CC(=O)C=C[C@]4(C)[C@@]3(F)[C@@H](O)C[C@]2(C)[C@@]1(O)C(=O)CCl,–,-0.0654% (inactive)
CC#CCC(C)[C@H](O)/C=C/[C@@H]1[C@H]2C/C(=C/CCCC(=O)O)C[C@H]2C[C@H]1O (some centres undefined),–,0.0923% (inactive)
NCCC[C@H](N)C(=O)O,–,-0.081% (inactive)
CN1[C@@H]2CCC[C@H]1CC(NC(=O)c1nn(C)c3ccccc13)C2 (some centres undefined),–,-0.0383% (inactive)
CS(=O)(=O)NC(=O)CCC/C=C\C[C@H]1C(=O)C[C@@H](O)[C@@H]1/C=C/[C@H](O)COc1ccccc1,–,-0.128% (inactive)
OC[C@@H](O)C(O)[C@H](O)CO,–,-0.0073% (inactive)
N[C@@H](C(=O)N[C@@H]1C(=O)N2C(C(=O)O)=C(CSc3cn[nH]n3)CS[C@H]12)c1ccc(O)cc1,–,-0.0317% (inactive)
CC1(C)S[C@@H]2[C@H](NC(=O)Cc3ccccc3)C(=O)N2[C@H]1C(=O)O,–,0.0975% (inactive)
COC(=O)[C@H]1[C@H]2C[C@@H]3c4[nH]c5cc(OC)ccc5c4CCN3C[C@H]2C[C@@H](OC(=O)/C=C/c2cc(OC)c(OC)c(OC)c2)[C@@H]1OC,–,"0.307% [at 18.6 µM, stronger effect = higher value] (inactive)"
Cn1nnnc1SCC1=C(C(=O)O)N2C(=O)[C@@H](NC(=O)[C@H](OC=O)c3ccccc3)[C@H]2SC1,–,0.0516% (inactive)
CC(C)(C)CC(=O)OCC(=O)[C@@]12OC(C)(C)O[C@@H]1C[C@H]1[C@@H]3CCC4=CC(=O)C=C[C@]4(C)[C@@]3(F)[C@@H](O)C[C@@]12C,–,0.0535% (inactive)
